Each compound was assayed against T1, Aspartate--tRNA(Asp/Asn) ligase (Mycobacterium tuberculosis (strain ATCC 25618 / H37Rv)) (UniProt P9WFW3) (assay: Assay for Asp RNA synthetase-1 from Mycobacterium tuberculosis). Settings: 30 µM.
T1 sequence (whole entry): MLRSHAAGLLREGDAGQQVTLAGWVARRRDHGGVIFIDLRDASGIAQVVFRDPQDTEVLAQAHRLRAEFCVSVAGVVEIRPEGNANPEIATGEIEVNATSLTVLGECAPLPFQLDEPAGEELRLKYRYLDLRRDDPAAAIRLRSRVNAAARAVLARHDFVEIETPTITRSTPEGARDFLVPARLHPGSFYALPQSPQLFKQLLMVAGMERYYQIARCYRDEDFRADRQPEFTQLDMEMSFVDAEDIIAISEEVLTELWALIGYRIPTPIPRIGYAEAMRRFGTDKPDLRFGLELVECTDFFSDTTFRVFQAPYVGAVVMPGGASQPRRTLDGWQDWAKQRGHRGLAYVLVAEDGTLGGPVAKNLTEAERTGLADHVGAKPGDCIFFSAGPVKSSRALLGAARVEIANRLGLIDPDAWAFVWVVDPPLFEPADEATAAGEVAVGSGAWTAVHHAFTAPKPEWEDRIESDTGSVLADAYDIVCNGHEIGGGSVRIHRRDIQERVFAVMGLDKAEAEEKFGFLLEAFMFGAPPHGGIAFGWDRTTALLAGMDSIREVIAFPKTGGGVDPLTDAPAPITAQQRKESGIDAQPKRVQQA
Format: functional
Design: scale not given: in the data most compounds retested in dose-response had high values

Row | SMILES | Percent Effect [%]
1 | Cn1cc2c(n1)C(CNC(=O)Cc1ccsc1)OCC2 (stereo not given) | -0.539
2 | Cc1cc(C(=O)NCCn2nc3ccccn3c2=O)[nH]n1 | -1.59
3 | CC(C)Nc1nc(N2CCOCC2)nc2c1CN(CC(=O)N(C)C)CC2 | 12.1
4 | CNC(=O)CS(=O)(=O)C1CCN(S(=O)(=O)c2ccccc2Br)CC1 | -6.53
5 | CCCN1CCC(N(Cc2ncc(C)o2)C(C)=O)C1 (stereo not given) | 2.38
6 | CCc1cnc2c(c1NCc1ccncc1)c(=O)n(C)c(=O)n2C | -0.949
7 | CN(CC(=O)NCc1ccccn1)CC1CCCN1c1cccnn1 (stereo not given) | -4.1
8 | Cc1ncsc1C(=O)N(Cc1cccnc1)C1CC1 | -0.522
9 | COc1ccc(Br)c(C(=O)NCC2CCN(C(=O)c3ccoc3)CC2)c1 | -5.03
10 | Cc1ccc(CNC(=O)NCCCn2nc3ccccn3c2=O)s1 | 7.2
11 | Cc1cccc(C(=O)NCCCN2CCN(c3ccccc3)CC2)c1 | 0.86
12 | Cc1cc(C2CCCN2Cc2ccn(C)c(=O)c2)no1 (stereo not given) | -1.63
13 | O=C(NCC(O)c1cccc(F)c1)c1cccnc1O (stereo not given) | -2.85
14 | CN1Cc2c(C(=O)Nc3cccnc3)ncn2-c2ccccc2S1(=O)=O | -2.67
15 | COc1ccccc1CN1CC[C@H]2C[C@@H](C(=O)N3CCCC3)O[C@H]2C1 | 0.335
16 | COC(=O)c1ccc(N2CCN(C(=O)c3cnn(C)c3)C(C)C2)cc1 (stereo not given) | 0.343
17 | Cc1cc(-c2nn(C)c(Cl)c2CN2CCOCC2CC(=O)O)no1 (stereo not given) | -2.48
18 | Cc1noc(CN2CCC(c3ccnn3CCO)CC2)n1 | -2.2
19 | COCC(=O)N1CCCC1c1cc(Nc2nnc(C)s2)nc(C)n1 (stereo not given) | -3.43
20 | COc1cc(C)nc(N2CCN(C(=O)c3ccc[nH]3)CC2)n1 | 1.55

Row | SMILES | Percent Effect [%]
21 | CC(C)C(C(=O)N1CCC(Nc2cccnn2)CC1)n1cncn1 (stereo not given) | 0.434
22 | CCOc1cccc2c1OCC(C(=O)NS(=O)(=O)c1ccc(Cl)cc1)=C2 | 0.459
23 | Cc1nc(CN2CCCC(N(C)CCc3ccncc3)C2)no1 (stereo not given) | 0.35
24 | Cc1cnc(CN(C)C2CCN(Cc3ccccc3C#N)C2)o1 (stereo not given) | -4.54
25 | CN1CCN(c2ncc3c(=O)n(-c4cccc(F)c4)c(=O)[nH]c3n2)CC1 | 11.2
26 | O=C(CCCNc1ncccn1)N1CCCC(n2cccn2)C1 (stereo not given) | 3.16
27 | Cc1ccccc1S(=O)(=O)NC(=O)CSc1ccc2c(c1)OCCO2 | -0.334
28 | CCCc1cc(NC2CCc3ncnn3C2)n2ncnc2n1 (stereo not given) | -2.01
29 | Cc1[nH]ccc1C(=O)N1CCC(c2nnc(Cn3ccnc3)n2C)CC1 | -1.28
30 | CN(C)C(=O)NC[C@H]1OC[C@@H]2CCN(Cc3ccoc3)C[C@@H]21 | 1.28
31 | CS(=O)(=O)NCC1CCCN(C(=O)c2cc3ccccc3o2)C1 (stereo not given) | 3.19
32 | CCCc1n[nH]c(C2CN(C(=O)c3ccco3)CCO2)n1 (stereo not given) | -0.955
33 | O=C(Cn1cnnn1)N1CCCCC1Cn1cccn1 (stereo not given) | -0.885
34 | Cc1ccc(-c2noc(CN3CCOC(Cn4cncn4)C3)n2)cc1 (stereo not given) | 3.79
35 | CNc1cc(CNC(=O)c2ccccn2)nc(-c2ccncc2)n1 | -1.21
36 | CCc1c(C)sc(NC(=O)CN2CCN(CC)CC2)c1C(=O)OC | -1.36
37 | CCn1cc(CN2C[C@@H]3CCCN3C[C@@H]2CCSC)c(C)n1 | -0.662
38 | O=C(Cc1cccc(F)c1)NCCNCc1ccco1 | 0.577
39 | Cc1ccc(N2CCCN(C(=O)C3(C#N)CCCCC3)CC2)nn1 | -0.989
40 | COc1cc(C)nc(N2CCN(C(=O)CCc3nccs3)CC2)n1 | 2.87

From ChEMBL document CHEMBL3988442, “University of Dundee, Small-Polar-MMV Screening Library” (2021)
